Screens (PubChem)
EBV gp42 block = EBV gp42 inhibition | Q1HVG2 | Fluorescence polarization binding assay, mP read-out | inhibition, % (tested at 21.74 µM) | actives 0.42% (n = 220,000) | AID 1085; in the data active means inhibition above about 50%
MEX-5 binding = C. elegans MEX-5 TCR-2 RNA binding activity. Q9XUB2. MEX-5/FITC-TCR2 RNA binding, fluorescence polarization; active compounds read low. activity score (negative = inhibition of binding), % at 10 µM. actives 0.38% (n = 300,000);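 active means inhibition past about -25% in most replicates, and total fluorescence under double the plate's negative control median, limit read from the data; inconclusive means replicates evenly split on the limit, or fluorescence at least double controls; inactive means too little inhibition in most replicates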
MCL1 BIM primary = inhibitors of human MCL1 binding to BIM-BH3 peptide. GST-MCL1 / FITC-Bim-BH3 fluorescence polarization. inhibition, % at 10.9 µM. actives 0.68% (n = 320,000). AID 2057;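 active means inhibition above the mean inhibition of all tested compounds plus 3 SD, set per campaign, cut at about 40% in these data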;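 further: higher means more loss of mP so more displacement of Bim peptide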
GLD-1 TGE inh = GLD-1-TGE RNA interaction inhibition (C. elegans) | actives 0.44% (n = 320,000) | inhibition, % at 5.96 µM | purified GLD-1 + fluorescein TGE RNA, fluorescence polarization | Q17339;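 active means percent inhibition above a per-plate cutoff, the plate mean of test compounds plus 3 SD, cut at about 30% in these data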
Target sequence (Q17339 whole entry, looked up): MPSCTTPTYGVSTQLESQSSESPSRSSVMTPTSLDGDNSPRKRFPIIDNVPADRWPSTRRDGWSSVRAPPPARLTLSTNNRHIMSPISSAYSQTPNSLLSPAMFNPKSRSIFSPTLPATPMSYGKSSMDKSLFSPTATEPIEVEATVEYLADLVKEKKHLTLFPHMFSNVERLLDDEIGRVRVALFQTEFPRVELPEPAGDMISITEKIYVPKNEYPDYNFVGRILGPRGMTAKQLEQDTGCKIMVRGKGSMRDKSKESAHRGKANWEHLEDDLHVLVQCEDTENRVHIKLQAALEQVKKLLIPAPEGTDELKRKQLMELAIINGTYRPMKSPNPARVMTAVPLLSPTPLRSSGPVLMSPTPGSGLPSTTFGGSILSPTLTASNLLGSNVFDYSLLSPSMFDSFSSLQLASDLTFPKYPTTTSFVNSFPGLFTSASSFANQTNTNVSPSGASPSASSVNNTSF
Bcl-xL primary = inhibitors of human Bcl-xL. Q07817. GST-Bcl-xL / FITC-Bim BH3 peptide fluorescence polarization. inhibition, % at 10.9 µM. actives 0.7% (n = 320,000);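 active means inhibition above the mean of all tested compounds plus 3 SD, cutoff set per campaign, cut at about 30% in these data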;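 further: inhibitors lower millipolarization by displacing the labeled peptide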
eLon inh = inhibitors of E. coli Lon protease. P0A9M0. purified E. coli Lon protease, fluorescence polarization. actives 0.42% (n = 360,000). inhibition, % at 7.94 µM; in the data active means inhibition above about 13%, passing the limit was not always enough
E coli Lon conf = E. coli Lon inhibition confirmation; shares compounds with eLon inh; actives 31% (n = 1,400); purified E. coli Lon, fluorescence polarization; inhibition, % at 7.94 µM; in the data active means inhibition above about 16%
Large screens that a line does not name were inactive (follow-up assays come after a bar, where shown). The list is not random: actives were taken first. Their share in the collection is about 1.5%.

CCc1ccc(N2CC(C(=O)OCc3csc(CC(=O)Nc4ccccc4C)n3)CC2=O)cc1 (stereo unspecified)	none (no result: EBV gp42 block, MEX-5 binding)
COCCNC(=O)c1cc2c(c(-c3cccc(C#CC(C)(C)O)c3)n1)[C@@H](CCO)N(S(=O)C(C)(C)C)C2 (stereo partly specified)	none (no result: EBV gp42 block, MEX-5 binding, MCL1 BIM primary, GLD-1 TGE inh, Bcl-xL primary)
Nc1nc(C2CC(=O)OC23CCCCC3)cs1 (stereo unspecified)	none
O=C1C(=O)c2ccccc2C(O)=C1CCCCl	eLon inh 77 | E coli Lon conf inactive
Cc1ccc(N2C(=O)CC(NCC3CCCO3)C2=O)cc1 (stereo unspecified)	none
C=CCn1c(SCC(=O)Nc2sc3c(c2C#N)CCC(C)C3)nc2cc(C(=O)O)ccc2c1=O (stereo unspecified)	eLon inh 48 (no result: EBV gp42 block, MEX-5 binding, MCL1 BIM primary, Bcl-xL primary) | E coli Lon conf inactive
O=C(NCCc1ccc(F)cc1)c1ccncc1	eLon inh 18.9 (no result: EBV gp42 block) | E coli Lon conf inactive
CCSc1nc2sc3c(c2c(=O)[nH]1)CC(C)(CC)OC3 (stereo unspecified)	none
CN(C)CCNC(=O)/C(=C/c1ccc(-c2cccc([N+](=O)[O-])c2)o1)NC(=O)c1ccccc1	none
Cc1cccc(NC(=O)CN2CCN(C(=O)c3cnn(Cc4ccccc4)c3)CC2)c1C	none (no result: EBV gp42 block, MEX-5 binding)
COc1ccc(N2CCN(C(=O)CN3C(=O)c4ccccc4S3(=O)=O)CC2)cc1	eLon inh 20 | E coli Lon conf inactive
O=C(N/N=C/c1ccc(Cl)cc1Cl)c1ccncc1	none (no result: EBV gp42 block)
CC1CCC/C(=C\Nc2ccc(C(=O)O)c(O)c2)C1=O (stereo unspecified)	none
CCOc1ccc(C(C(=O)NC2CCCCC2)N(C(=O)c2csnn2)C2CC2)cc1 (stereo unspecified)	eLon inh 24 (no result: EBV gp42 block) | E coli Lon conf inactive
O=C(c1cc(COc2ccc(F)cc2F)on1)N1C[C@H]2CC[C@H]1C2	eLon inh 23.6 (no result: EBV gp42 block) | E coli Lon conf inactive
Cc1cc[n+](-c2nc3ccccc3nc2[N-]S(=O)(=O)c2ccccc2)cc1	none
O=C1c2cccc3cc([N+](=O)[O-])cc(c23)C(=O)N1CCN1CCCC1	eLon inh 87 (no result: MCL1 BIM primary, GLD-1 TGE inh, Bcl-xL primary) | E coli Lon conf 47
Cc1cc(C)n(CC(=O)NC2CCCCC2C)c(=O)c1C#N (stereo unspecified)	none (no result: EBV gp42 block)
CCOC(=O)C1=C(N)Oc2cc(O)ccc2C1c1ccc(F)cc1F (stereo unspecified)	eLon inh 34 (no result: EBV gp42 block) | E coli Lon conf inactive
COc1ccc2cc(C3OCCO3)c(Cl)nc2c1	none
CC(=O)OC1CC(C)(C)N(OC(=O)c2ccccc2)C(C)(C)C1	eLon inh 15 | E coli Lon conf inactive
CC(=O)Nc1ccc(/C=N/OCC(=O)Nc2ccc(C)cc2)cc1	none
CC(CCc1ccccc1)NC(=O)COC(=O)c1cccnc1Cl (stereo unspecified)	none (no result: EBV gp42 block, MEX-5 binding, MCL1 BIM primary, Bcl-xL primary)
O=C(CNC(=O)c1ccc(Br)o1)NNC(=O)c1ccccc1	eLon inh 96 (no result: EBV gp42 block, MEX-5 binding, MCL1 BIM primary, GLD-1 TGE inh, Bcl-xL primary) | E coli Lon conf inactive
COc1cccc(-c2cccc(-c3nc(C(=O)NCc4ccc5c(c4)OCO5)cc4c3[C@H](CCO)N(S(=O)C(C)(C)C)C4)c2)c1 (stereo partly specified)	none (no result: EBV gp42 block, MEX-5 binding, MCL1 BIM primary, GLD-1 TGE inh, Bcl-xL primary)
Nc1nc(NCCO)nc(NC2CCCCC2)c1[N+](=O)[O-]	eLon inh 43 (no result: EBV gp42 block) | E coli Lon conf inactive
F[B-](F)(F)c1cc2ccccc2s1	eLon inh 31 (no result: EBV gp42 block, MEX-5 binding, MCL1 BIM primary, GLD-1 TGE inh, Bcl-xL primary) | E coli Lon conf 44
